Results: the supplement of paper PMC10849652
Of roughly 7,900 targets only a part is listed; those with a hit were picked by preference. About 0.6% of all pairs of compound and target were hits.

Target: ZNF217 (UniProt O75362)
Assay: log2 fold change, soluble protein after heating vs DMSO (PISA); higher = thermal stabilisation; K562 cells, 10 uM, 30 min; active = over 0.2 and 3.5 SD of the protein, either way, in both replicates (recomputed)
Summary of the method: (§1)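 For each measurement, 10 μM compound was applied for 30 min to K562 cells at 2×10^6 cells/mL. Aliquots were heated for 3 min across 48°C-58°C, pooled, and extracted in PBS with 0.5% NP-40 at 4°C; the supernatant after 21,000xg for 90 min was soluble protein. This was quantified by TMTpro 16plex LC-MS/MS with channel sums equalised, and thermal stability was reported relative to control samples from duplicates, on a log2 fold-change scale.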

Sequence of ZNF217 (O75362 whole entry, looked up): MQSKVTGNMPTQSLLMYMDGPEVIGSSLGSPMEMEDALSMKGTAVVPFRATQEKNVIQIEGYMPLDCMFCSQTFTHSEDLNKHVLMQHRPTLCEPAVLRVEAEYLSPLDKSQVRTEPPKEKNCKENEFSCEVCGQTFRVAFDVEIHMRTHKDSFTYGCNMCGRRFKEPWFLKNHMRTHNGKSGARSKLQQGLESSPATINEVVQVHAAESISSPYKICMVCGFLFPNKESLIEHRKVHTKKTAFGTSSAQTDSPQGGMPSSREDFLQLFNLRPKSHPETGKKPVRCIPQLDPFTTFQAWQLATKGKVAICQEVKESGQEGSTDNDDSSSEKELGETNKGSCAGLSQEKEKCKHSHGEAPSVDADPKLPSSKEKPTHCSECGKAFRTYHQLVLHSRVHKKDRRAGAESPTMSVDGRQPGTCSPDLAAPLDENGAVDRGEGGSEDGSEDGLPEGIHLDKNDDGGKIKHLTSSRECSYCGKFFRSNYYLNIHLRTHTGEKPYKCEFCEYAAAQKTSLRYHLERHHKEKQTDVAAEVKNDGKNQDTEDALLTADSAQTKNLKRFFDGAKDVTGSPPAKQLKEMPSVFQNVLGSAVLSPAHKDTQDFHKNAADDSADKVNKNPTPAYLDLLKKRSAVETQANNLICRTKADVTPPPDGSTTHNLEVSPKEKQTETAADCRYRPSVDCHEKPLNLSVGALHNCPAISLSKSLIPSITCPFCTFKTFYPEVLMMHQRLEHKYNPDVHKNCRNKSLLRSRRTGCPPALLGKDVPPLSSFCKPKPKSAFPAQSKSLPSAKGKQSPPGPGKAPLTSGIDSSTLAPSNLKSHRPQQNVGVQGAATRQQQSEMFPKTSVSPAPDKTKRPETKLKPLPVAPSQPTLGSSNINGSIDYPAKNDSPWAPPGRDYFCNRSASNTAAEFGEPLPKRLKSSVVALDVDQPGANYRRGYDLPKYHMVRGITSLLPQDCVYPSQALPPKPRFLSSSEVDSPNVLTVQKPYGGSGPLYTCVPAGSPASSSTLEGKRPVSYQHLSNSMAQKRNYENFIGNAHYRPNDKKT

log2 fold change, active:
CCCS(=O)(=O)Nc1ccc(F)c(C(=O)c2c[nH]c3ncc(Cl)cc23)c1F 0.688

log2 fold change, inactive:
Cc1ccc(NC(=O)c2ccc(CN3CC[C@H](N(C)C)C3)c(C(F)(F)F)c2)cc1Nc1nccc(-c2cncnc2)n1 [bafetinib] -0.057, CNC(=O)c1ccc(Nc2ncc(C(F)(F)F)c(NCc3nccnc3N(C)S(C)(=O)=O)n2)cc1 [defactinib] -0.145, Cc1ccc(NC(=O)c2cccc(N(C)C)c2)cc1NC(=O)c1ccc(O)cc1 0.006, CCN(CCCOc1ccc2c(Nc3cc(CC(=O)Nc4cccc(F)c4)[nH]n3)ncnc2c1)CCOP(=O)(O)O [barasertib] 0.03, Cc1ccc2c(=O)c3ccccc3n(CCCN)c2c1C -0.142, COC(=O)[C@H](CCSC)NC(=O)c1ccc(NC[C@@H](N)CS)cc1-c1ccccc1 -0.067, CCCS(=O)(=O)Nc1ccc(F)c(C(=O)c2c[nH]c3ncc(-c4ccc(Cl)cc4)cc23)c1F [vemurafenib] 0.044, O=C1NC(=O)/C(=C\c2ccc3nccnc3c2)S1 0.007, CC(C)c1cnn2c(NCc3ccccc3)cc(NCCCCCCN)nc12 -0.034, Cn1cncc1[C@@](N)(c1ccc(Cl)cc1)c1ccc2c(c1)c(-c1cccc(Cl)c1)cc(=O)n2C [tipifarnib] -0.152, Cc1ccc(Sc2cncc3sc(C(N)=O)cc23)cc1 -0.107, CNC(=O)c1ccccc1Nc1nc(Nc2ccc(N3CCOCC3)cc2OC)ncc1Cl -0.029, CN(CCOc1ccc(C[C@@H]2SC(=O)NC2=O)cc1)c1ccccn1 (racemic) [rosiglitazone] 0.047, Cn1cc(-c2ccc3nnc(C(F)(F)c4ccc5ncccc5c4)n3n2)cn1 -0.01, CC(C)(C)Cn1c(N)nc2ccc(-c3[nH]c(C(C)(C)C)nc3-c3ccc(F)cc3)nc21 [ralimetinib] -0.012, Cc1ccc(C(=O)N(CCCN)[C@@H](c2nc3cc(Cl)ccc3c(=O)n2Cc2ccccc2)C(C)C)cc1 [ispinesib] -0.064, CC[C@@H]1C(=O)N(C)c2cnc(Nc3ccc(C(=O)N[C@H]4CC[C@H](N5CCN(CC6CC6)CC5)CC4)cc3OC)nc2N1C(C)C [volasertib] -0.007, CS(=O)(=O)CCNCc1ccc(-c2ccc3ncnc(Nc4ccc(OCc5cccc(F)c5)c(Cl)c4)c3c2)o1 [lapatinib] 0.018, C#Cc1cccc(Nc2ncnc3cc(OCCOC)c(OCCOC)cc23)c1 [erlotinib] 0.001, CCn1c(C(=O)N(C2CC2)C2CC2)cc2c3c(ncn3C)c(Nc3cc(C)n(C)n3)nc21 -0.034, NC(=O)c1ccc2nc(-c3ccc(Oc4ccc(Cl)cc4)cc3)[nH]c2c1 0.015, CC(C)C[C@@H](C=O)NC(=O)[C@H](CC(C)C)NC(=O)[C@H](CC(C)C)NC(=O)OCc1ccccc1 0.024, C=CC(=O)N1CCC[C@@H](n2nc(-c3ccc(Oc4ccccc4)cc3)c3c(N)ncnc32)C1 [ibrutinib] -0.028, CN(C)CC(=O)Nc1ccc2[nH]c(=O)c3ccccc3c2c1 0.06, NCC(=O)Nc1ccc(-n2nc(C(F)(F)F)cc2-c2ccc3c(ccc4ccccc43)c2)cc1 -0.081, O=C(Nc1cccc(Nc2ncc(Br)c(NCCc3cnc[nH]3)n2)c1)N1CCCC1 0.01, Oc1cc(-c2nc(-c3ccccc3)[nH]c2-c2ccncc2)ccc1Cl -0.014, CN1CCc2c(c3ccccc3n2Cc2ccc(C(=O)NO)cc2)C1 [Tubastatin A] -0.086, COc1cc2nc(-c3cc(F)ccc3O)nc(N[C@@H]3CNC[C@H]3C(C)(C)O)c2cc1OC -0.026

Target: ZNF239 (UniProt Q16600)
Assay: as above
Summary of the method: as §1

Sequence of ZNF239 (Q16600 whole entry, looked up): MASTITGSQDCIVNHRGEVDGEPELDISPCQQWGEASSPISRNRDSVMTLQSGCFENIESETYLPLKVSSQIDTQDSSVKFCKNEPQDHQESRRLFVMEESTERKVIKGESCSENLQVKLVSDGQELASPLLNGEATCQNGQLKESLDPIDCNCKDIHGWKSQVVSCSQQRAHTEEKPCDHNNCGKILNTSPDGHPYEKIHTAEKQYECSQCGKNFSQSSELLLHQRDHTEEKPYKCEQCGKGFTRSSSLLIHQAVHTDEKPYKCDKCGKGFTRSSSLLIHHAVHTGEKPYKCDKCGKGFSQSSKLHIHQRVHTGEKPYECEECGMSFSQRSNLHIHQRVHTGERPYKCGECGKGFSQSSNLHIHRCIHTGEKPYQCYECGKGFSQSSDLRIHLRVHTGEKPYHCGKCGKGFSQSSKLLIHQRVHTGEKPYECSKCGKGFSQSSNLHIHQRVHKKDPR

log2 fold change, inactive:
Cc1ccc(NC(=O)c2ccc(CN3CC[C@H](N(C)C)C3)c(C(F)(F)F)c2)cc1Nc1nccc(-c2cncnc2)n1 [bafetinib] -0.452, CNC(=O)c1ccc(Nc2ncc(C(F)(F)F)c(NCc3nccnc3N(C)S(C)(=O)=O)n2)cc1 [defactinib] -0.014, CCCS(=O)(=O)Nc1ccc(F)c(C(=O)c2c[nH]c3ncc(Cl)cc23)c1F -0.02, Cc1ccc(NC(=O)c2cccc(N(C)C)c2)cc1NC(=O)c1ccc(O)cc1 0.143, CCN(CCCOc1ccc2c(Nc3cc(CC(=O)Nc4cccc(F)c4)[nH]n3)ncnc2c1)CCOP(=O)(O)O [barasertib] -0.034, Cc1ccc2c(=O)c3ccccc3n(CCCN)c2c1C 0.011, COC(=O)[C@H](CCSC)NC(=O)c1ccc(NC[C@@H](N)CS)cc1-c1ccccc1 0.002, CCCS(=O)(=O)Nc1ccc(F)c(C(=O)c2c[nH]c3ncc(-c4ccc(Cl)cc4)cc23)c1F [vemurafenib] 0.004, O=C1NC(=O)/C(=C\c2ccc3nccnc3c2)S1 0.065, CC(C)c1cnn2c(NCc3ccccc3)cc(NCCCCCCN)nc12 0.149, Cn1cncc1[C@@](N)(c1ccc(Cl)cc1)c1ccc2c(c1)c(-c1cccc(Cl)c1)cc(=O)n2C [tipifarnib] 0.178, Cc1ccc(Sc2cncc3sc(C(N)=O)cc23)cc1 0.019, CNC(=O)c1ccccc1Nc1nc(Nc2ccc(N3CCOCC3)cc2OC)ncc1Cl -0.055, CN(CCOc1ccc(C[C@@H]2SC(=O)NC2=O)cc1)c1ccccn1 (racemic) [rosiglitazone] 0.17, Cn1cc(-c2ccc3nnc(C(F)(F)c4ccc5ncccc5c4)n3n2)cn1 -0.102, CC(C)(C)Cn1c(N)nc2ccc(-c3[nH]c(C(C)(C)C)nc3-c3ccc(F)cc3)nc21 [ralimetinib] -0.07, Cc1ccc(C(=O)N(CCCN)[C@@H](c2nc3cc(Cl)ccc3c(=O)n2Cc2ccccc2)C(C)C)cc1 [ispinesib] -0.074, CC[C@@H]1C(=O)N(C)c2cnc(Nc3ccc(C(=O)N[C@H]4CC[C@H](N5CCN(CC6CC6)CC5)CC4)cc3OC)nc2N1C(C)C [volasertib] 0.084, CS(=O)(=O)CCNCc1ccc(-c2ccc3ncnc(Nc4ccc(OCc5cccc(F)c5)c(Cl)c4)c3c2)o1 [lapatinib] -0.095, C#Cc1cccc(Nc2ncnc3cc(OCCOC)c(OCCOC)cc23)c1 [erlotinib] -0.098, CCn1c(C(=O)N(C2CC2)C2CC2)cc2c3c(ncn3C)c(Nc3cc(C)n(C)n3)nc21 0.004, NC(=O)c1ccc2nc(-c3ccc(Oc4ccc(Cl)cc4)cc3)[nH]c2c1 0.248, CC(C)C[C@@H](C=O)NC(=O)[C@H](CC(C)C)NC(=O)[C@H](CC(C)C)NC(=O)OCc1ccccc1 0.045, C=CC(=O)N1CCC[C@@H](n2nc(-c3ccc(Oc4ccccc4)cc3)c3c(N)ncnc32)C1 [ibrutinib] 0.165, CN(C)CC(=O)Nc1ccc2[nH]c(=O)c3ccccc3c2c1 -0.1, NCC(=O)Nc1ccc(-n2nc(C(F)(F)F)cc2-c2ccc3c(ccc4ccccc43)c2)cc1 -0.027, O=C(Nc1cccc(Nc2ncc(Br)c(NCCc3cnc[nH]3)n2)c1)N1CCCC1 0.001, Oc1cc(-c2nc(-c3ccccc3)[nH]c2-c2ccncc2)ccc1Cl 0.044, CN1CCc2c(c3ccccc3n2Cc2ccc(C(=O)NO)cc2)C1 [Tubastatin A] 0.091, COc1cc2nc(-c3cc(F)ccc3O)nc(N[C@@H]3CNC[C@H]3C(C)(C)O)c2cc1OC 0.024
